Epigenetic mod – derepresses silenced GFP locus in mouse C127i cells. AID 597. 68,000 compounds, 0.09% hits. mouse C127i GFP locus derepression, cytometry, 30 h. Potency, µM (series often up to 46.1 µM), for inactives: at the highest dose GFP derepression (activation); also: % of control where 0% means no effect
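Locus derepression in mouse mammary C127i cells whose integrated CMV-GFP reporter is normally silent; GFP expression after 30 h compound treatment was quantified by counting fluorescent cells.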
ALOX15 inhib – inhibitors of human 15-lipoxygenase (ALOX15); P16050; purified 15hLO-1, xylenol orange hydroperoxide absorbance; 74,000 compounds, 1.4% hits; Potency, µM (highest dose often 57.1 µM), for the others: at the top dose activity change, negative = inhibition, usual class: inhibitors; AID 887; also: potency is read from the fitted curve at half-maximal effect; % is scaled to controls: 0 for no effect and ±100 for the full control effect; nearly all actives have a fitted effect of over 55% in size
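Compounds were preincubated 15 min at room temperature with 40 nM purified human enzyme (25 mM Hepes pH 7.5, 0.01% Triton X-100); 50 uM arachidonic acid reacted 6 min. Fe-xylenol orange detection, 30 min, absorbance ratio 573/405 nm.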
UbGFP stabilizer – proteasome inhibitors stabilizing ubiquitin-GFP reporter | Potency, µM (series often up to 45.9 µM), for inactives: at the top dose activation (GFP accumulation), hits mostly activators | 67,000 tested, under 10 active | AID 526 | Ubiquitin-GFP reporter cells, proteasome inhibition, GFP fluorescence; response scale: untreated = 0%, 10 µM MG-132 = 100%; active = well fitted activation curve with a large enough effect, not every such curve was filed as active; inconclusive = small, poorly fitted or top-dose-only effect, or another doubt; inactive = no such curve, though single readings can be large or run the other way; also: potency is read from the fitted curve at half-maximal effect
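U2OS cells stably expressing ubiquitin(G76V)-GFP, seeded overnight in 0.5% FBS medium, were exposed to compounds (qHTS, 46 uM to 2.9 nM) for 4 hr at 37 °C. GFP-positive cells were counted by laser cytometry (488 ex/515 em), normalized between basal and 10 uM MG-132.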
15-hLO-2 inh – inhibitors of human 15-lipoxygenase 2 (ALOX15B); 110,000 compounds, 0.56% hits; Potency, µM (series often up to 57.1 µM), without a hit: at the top dose activity change, negative = inhibition, actives largely listed as inhibitors; purified 15hLO-2, xylenol orange hydroperoxide absorbance; O15296; also: potency is read from the fitted curve at half-maximal effect; % is scaled to controls: 0 for no effect and ±100 for the full control effect; nearly all actives have a fitted effect of over 60% in size
Target sequence (O15296 whole entry, looked up): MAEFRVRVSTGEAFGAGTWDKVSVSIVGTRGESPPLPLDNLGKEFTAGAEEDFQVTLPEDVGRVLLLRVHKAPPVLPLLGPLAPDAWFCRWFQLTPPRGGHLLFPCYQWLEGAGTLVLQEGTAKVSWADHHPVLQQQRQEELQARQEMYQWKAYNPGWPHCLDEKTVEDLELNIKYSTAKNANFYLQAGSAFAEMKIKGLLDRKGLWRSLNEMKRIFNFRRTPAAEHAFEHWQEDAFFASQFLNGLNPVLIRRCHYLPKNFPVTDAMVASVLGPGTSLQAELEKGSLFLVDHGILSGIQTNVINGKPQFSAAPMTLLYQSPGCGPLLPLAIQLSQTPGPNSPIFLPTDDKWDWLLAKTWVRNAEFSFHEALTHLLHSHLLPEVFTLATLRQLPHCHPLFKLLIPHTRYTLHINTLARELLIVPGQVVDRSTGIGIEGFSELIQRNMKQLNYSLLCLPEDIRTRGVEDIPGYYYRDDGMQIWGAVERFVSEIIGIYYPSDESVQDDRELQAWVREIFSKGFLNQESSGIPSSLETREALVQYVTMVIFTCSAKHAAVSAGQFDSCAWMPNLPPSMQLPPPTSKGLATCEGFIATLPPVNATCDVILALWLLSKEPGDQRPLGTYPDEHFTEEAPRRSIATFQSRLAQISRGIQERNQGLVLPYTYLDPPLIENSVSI
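Read-out: hydroperoxide product oxidises ferrous iron, measured as xylenol orange complex via the 573-to-405 nm absorbance ratio after 30 min. Reaction: 50 nM enzyme, 15 min compound preincubation, 45 uM arachidonic acid, 90 min RT, Hepes pH 7.5 with Triton X-100.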
Tau fil binding – binds recombinant human tau filaments; P10636; recombinant tau filaments, thioflavin S fluorescence, 15 h; filaments grown with octadecylsulfate alongside compound; Potency, µM (titrated, usually from 57.1 µM), without a hit: at the top dose activity change, negative = inhibition; 71,000 compounds, 2% hits; AID 596;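 also: potency is read from the fitted curve at half-maximal effect; % is scaled to controls: 0 for no effect and ±100 for the full control effect; actives lower thioflavin S fluorescence by blocking filaments or displacing dye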
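His-tagged recombinant human tau (exons 2, 3, 10; 1 uM final) fibrillized with 30 uM sodium octadecylsulfate, 15 h at 37 C, in pH 7.4 HEPES buffer with 10 uM thioflavine S and 5 mM DTT. Reduced ThS fluorescence (450/510 nm) marks activity.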
HBB splice mod – hemoglobin beta splicing modulation; HBB splicing reporter cell assay, activation; EGFP reporter with mutant IVS2-654 intron; response scale: normalised to 500 nM splice-correcting PNA; Potency, µM (titrated, usually from 46.1 µM), inactives show at the highest dose activation, hits mostly activators; 65,000 compounds, 0.06% hits; also: potency is read from the fitted curve at half-maximal effect; 0% is about no effect
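Compounds were applied for 2 days to HeLa EGFP-654 cells, 500/well in Optimem with 2% FCS. The reporter's EGFP is disrupted by mis-splicing of beta-globin intron IVS2-654. Readout: summed well GFP fluorescence from 488 nm laser scanning; reference was 500 nM antisense […] 654 PNA.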
The depositor's hits bear a star; ? = inconclusive; . = no result shown; ! = not confirmed by another sample; [ ] = remark or other dose. Only some compounds are listed: those with a hit (about 2.3% of all), similar ones and a draw of the others. Unless noted, calls follow the shape of the dose curve; as a rule, active = well fitted curve in the direction sought with a large enough effect; inconclusive = small, poorly fitted or top-dose-only effect, or another doubt; inactive = no such curve, though single readings can be large; an effect the other way counts as inactive or inconclusive.

SMILES | Epigenetic mod | ALOX15 inhib | UbGFP stabilizer | 15-hLO-2 inh | Tau fil binding | HBB splice mod
N#CCCn1c(=O)c(-c2ccc(Cl)cc2)nc2cnc(N3CCNCC3)nc21 | 2.7%[9.22 µM] | -7.7% | -2.0% | 39.3% | 3.98µM* | 3.4%
O=c1[nH]c2c(cc1CNCCN1CCOCC1)c(-c1cccc(F)c1)nn2-c1ccccc1 | -2.5% | 0.0316µM* | -1.7% | 35.2% | ? | -4.8%
N#Cc1ccc(CN2CCCC3(CCN(C(=O)c4cnccn4)CC3)C2)cc1 | 6.0%[9.22 µM] | 4.9% | 23.7% | -3.3% | -6.0% | 5.9%
O=c1c(-c2cc(F)cc(F)c2)nc2cnc(N3CCNCC3)nc2n1C1CC1 | 13.9%[9.22 µM] | 2.5% | -1.7% | 26.3% | 177.0% | 1.2%
CCn1c2ccccc2c2cc(NC(=O)Cc3ccc(S(=O)(=O)N4CCOCC4)s3)ccc21 | -1.2% | -16.5% | -9.1% | -5.5% | 6.31µM* | -5.2%
CC1=CC(C)(C)Nc2ccc(OC(=O)CN3C(=O)c4cccc5cccc(c45)C3=O)cc21 | . | . | . | 12.6µM* | . | .
Cc1cc(C(=O)Nc2ccccc2C(F)(F)F)no1 | 0.0% | 5.0% | 4.8% | -3.2% | 3.1% | -0.2%
Cc1c(N=c2c(=O)c3ccccc3c2=O)c(=O)n(-c2ccccc2)n1C | 0.2% | -13.9% | -14.3% | . | 15.8µM* | 0.3%
CCc1ccc2c(c1)C(C)=CC(C)(C)N2 | -0.5%[20.6 µM] | . | . | ? | . | .
CC(=C1C2C=CC1C1C(=O)NC(=O)C21)c1ccccc1 (centres undefined) | ? | -12.6% | -4.0% | -1.4% | 77.4% | 15.8µM*
Oc1ccccc1-c1cc(-c2ccccc2Cl)[nH]n1 | -3.2% | 12.6µM* | -4.1% | 8.3% | -9.2% | -0.4%
Cc1cc(Nc2cccc(F)c2)nc(-c2ccccc2O)n1 | 0.0% | 10µM* | . | 8.6% | 255.2% | 4.2%[0.369 µM]
CCOc1ccc(NC2c3ccccc3C(=O)N2Cc2ccco2)cc1 (centres undefined) | 1.9% | -12.3% | -2.9% | . | 15.8µM* | -1.6%
COc1ccc(N2Cc3cccc(C(=O)NC(C)CCc4ccco4)c3C2=O)cc1 (centres undefined) | 0.0% | 20µM* | -0.1% | -28.0% | 58.8% | 0.9%
Cc1cc(C)n(CC(=O)N2c3ccccc3Sc3ccccc32)n1 | -4.3%[20.6 µM] | . | . | 13.1%[2.29 µM] | . | .
Cc1nc(NCCO)c2nc(-c3ccccc3)n(CCCN(C)C)c2n1 | . | 1.6% | 7.4% | -1.0% | 3.4% | -1.2%
Cc1nn(-c2ccccc2)c2c1C(c1ccccc1)C(C#N)=C(N)O2 (centres undefined) | . | -10.4% | . | -16.0% | . | .
CN1CCN(c2ncc3nc(-c4cc(F)cc(F)c4)c(=O)n(C4CC4)c3n2)CC1 | -4.9%[9.22 µM] | -1.9% | 2.2% | 21.5% | 15.8µM* | 0.9%
Nc1ccc(S(=O)(=O)NCCS(=O)(=O)O)cc1 | -5.7%[9.22 µM] | 1.2%[11.4 µM] | -7.3%[9.17 µM] | -8.0%[11.4 µM] | 0.2%[11.4 µM] | 2.8%[9.22 µM]
CCCC=O | . | -2.3% | . | -8.6% | -10.7% | 0.4%
COCc1cc(=O)n2c(-c3ccccc3OC)n[nH]c2n1 | -2.3% | -5.3% | -2.3% | 0.9% | -6.8% | 3.0%
CCN(CC)CCN(Cc1cc2cc3c(cc2[nH]c1=O)OCCO3)C(=O)NC1CCCCC1 | -1.2% | 0.0% | 0.0% | 26.1% | -3.2% | .
O=C1c2ccccc2C(Nc2cccnc2)N1Cc1ccc2c(c1)OCO2 (centres undefined) | . | 11.4% | 4.6% | . | -2.3% | -1.1%
O=C(Cn1cnnn1)OCC(=O)c1ccc(Cl)s1 | -2.1% | -25.7% | -0.9% | ? | 10µM* | 12.6µM*

Screening results from PubChem.
